Usually inhibition stands for the drop in the measured response relative to a control, in per cent.

Experimental findings from PubChem BioAssay are described below.

SMILES strings stand for the structures. Values without a mark were called inactive. For some of these results: Potency and affinity values are given separately. Activity calls are given as the source filed them. Unless noted, the rule behind the calls is not given here.

The nature of test [1]: antimalarial activity against Dd2 strain (AID 2302;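 active = growth inhibition above 50% at the single 2 µM test dose, taken to imply half-maximal potency below 2 µM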;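 note: 0% = DMSO untreated growth and 100% = chloroquine plus artemisinin killed control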). As to conditions: P. falciparum Dd2 in RBCs, LDH growth readout, 72 h; at 2 µM; hits give high values.
The nature of test [2]: human hepatoma cell viability loss – ATP luminescence, cytotoxicity control for P. falciparum antimalarial project, primary screen (AID 2303;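 active = inhibition above 50%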;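 note: 0% = DMSO wells and 100% = digitonin-killed cells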). Particulars: HepG2 viability, 24-48 h, at 10 µM, hits give high values.
In test [3] the target is L-lactate dehydrogenase (Plasmodium falciparum (isolate CDC / Honduras)) (UniProt Q27743). As to the kind of experiment: PfLDH activity inhibition – cell lysate, 3D7 strain, counter-screen for P. falciparum growth inhibition project (AID 2304).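 Note: 0% = vehicle and 100% = reference inhibitor.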 As to conditions: P. falciparum 3D7 crude extract, LDH APAD/NBT absorbance; at 2 µM; hits give high values. Background: A counterscreen serves to expose hits that act by an unwanted route or on another target.

Test [4] in a line: inhibition of 3D7 malaria parasite growth – strain 3D7 (AID 2306).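 Note: 0% = DMSO wells and 100% = chloroquine plus artemisinin control wells.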 Particulars: P. falciparum 3D7 erythrocytic growth, LDH absorbance, 72 h; at 2 µM; hits give high values.
Test [5] has as its target Calcium-dependent protein kinase 1 (Plasmodium falciparum (isolate 3D7)) (UniProt P62344). As to the kind of experiment: PfCDPK1 kinase inhibitors, biochemical, TCAMS library (AID 1159585; cut-off not given, nearly all actives have IC50 up to about 0.98 µM;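 note: inhibitors leave more ATP so luminescence rises with inhibition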). As to conditions: recombinant PfCDPK1, Kinase-Glo ATP depletion luminescence. Background: In Kinase-Glo more light means more ATP remaining.
In test [6] the target is Plasmodium falciparum protein kinase 6 (PK6, PF3D7_1337100) (UniProt Q8IDW1). As to the kind of experiment: PfPK6 kinase inhibitors, biochemical, TCAMS library (AID 1159586). As to conditions: recombinant PfPK6, Kinase-Glo ATP depletion luminescence.
Test [7] concerns the target Protein kinase 7 (PK7), Plasmodium falciparum 3D7 (PF3D7_0213400) (UniProt Q7YTF7). As to the kind of experiment: inhibition of Plasmodium PK7 catalytic activity – biochemical, TCAMS antimalarial set, Kinase-Glo luminescence (AID 1159587). As to conditions: recombinant PfPK7, Kinase-Glo ATP depletion luminescence.
For test [8], the target named is Calcium-dependent protein kinase 4 (Plasmodium falciparum (isolate 3D7)) (UniProt Q8IBS5). As to the kind of experiment: PfCDPK4 kinase inhibitors, biochemical, TCAMS library (AID 1159588; cut-off not given, nearly all actives have IC50 up to about 0.91 µM). As to conditions: recombinant PfCDPK4, Kinase-Glo ATP depletion luminescence.
Calcium-dependent protein kinase 4 (Plasmodium falciparum (isolate 3D7)), sequence (Q8IBS5 whole entry, looked up): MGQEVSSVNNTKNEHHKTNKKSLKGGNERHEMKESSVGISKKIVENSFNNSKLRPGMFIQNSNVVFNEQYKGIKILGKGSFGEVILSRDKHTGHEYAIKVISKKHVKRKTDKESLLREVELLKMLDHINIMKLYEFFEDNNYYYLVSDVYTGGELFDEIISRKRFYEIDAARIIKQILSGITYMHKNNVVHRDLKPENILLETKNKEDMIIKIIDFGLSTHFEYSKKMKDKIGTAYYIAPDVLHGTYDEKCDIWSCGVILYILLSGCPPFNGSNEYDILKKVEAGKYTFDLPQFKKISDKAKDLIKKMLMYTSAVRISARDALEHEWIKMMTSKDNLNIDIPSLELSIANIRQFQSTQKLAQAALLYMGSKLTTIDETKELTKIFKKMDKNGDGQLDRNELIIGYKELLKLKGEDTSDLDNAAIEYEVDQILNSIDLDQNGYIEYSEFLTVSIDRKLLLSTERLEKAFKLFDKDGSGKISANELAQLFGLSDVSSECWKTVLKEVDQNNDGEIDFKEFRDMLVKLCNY

Calcium-dependent protein kinase 1 (Plasmodium falciparum (isolate 3D7)), sequence (P62344 whole entry, looked up): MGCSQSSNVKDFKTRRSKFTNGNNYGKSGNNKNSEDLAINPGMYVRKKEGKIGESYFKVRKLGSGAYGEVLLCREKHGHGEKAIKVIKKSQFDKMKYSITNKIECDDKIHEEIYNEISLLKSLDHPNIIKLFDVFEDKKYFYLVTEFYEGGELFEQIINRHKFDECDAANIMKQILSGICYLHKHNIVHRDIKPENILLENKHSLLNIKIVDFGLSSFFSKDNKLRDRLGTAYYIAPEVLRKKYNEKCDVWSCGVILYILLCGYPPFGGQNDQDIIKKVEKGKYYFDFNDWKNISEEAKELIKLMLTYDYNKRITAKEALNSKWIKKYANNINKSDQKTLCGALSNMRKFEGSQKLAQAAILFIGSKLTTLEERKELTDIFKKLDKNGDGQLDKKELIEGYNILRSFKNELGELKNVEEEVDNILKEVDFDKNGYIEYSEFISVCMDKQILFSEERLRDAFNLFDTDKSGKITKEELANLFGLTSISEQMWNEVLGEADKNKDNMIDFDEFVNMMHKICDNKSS
L-lactate dehydrogenase (Plasmodium falciparum (isolate CDC / Honduras)), sequence (Q27743 whole entry, looked up): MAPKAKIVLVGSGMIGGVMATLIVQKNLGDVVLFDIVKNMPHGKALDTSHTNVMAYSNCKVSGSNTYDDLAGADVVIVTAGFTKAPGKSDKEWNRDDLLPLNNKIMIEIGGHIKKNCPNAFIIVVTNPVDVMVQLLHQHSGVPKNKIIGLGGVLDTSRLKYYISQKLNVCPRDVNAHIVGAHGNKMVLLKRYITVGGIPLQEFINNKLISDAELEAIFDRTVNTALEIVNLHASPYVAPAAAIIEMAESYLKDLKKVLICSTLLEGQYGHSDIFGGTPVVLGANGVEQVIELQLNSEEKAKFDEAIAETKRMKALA
Plasmodium falciparum protein kinase 6 (PK6, PF3D7_1337100), sequence (Q8IDW1 1-305): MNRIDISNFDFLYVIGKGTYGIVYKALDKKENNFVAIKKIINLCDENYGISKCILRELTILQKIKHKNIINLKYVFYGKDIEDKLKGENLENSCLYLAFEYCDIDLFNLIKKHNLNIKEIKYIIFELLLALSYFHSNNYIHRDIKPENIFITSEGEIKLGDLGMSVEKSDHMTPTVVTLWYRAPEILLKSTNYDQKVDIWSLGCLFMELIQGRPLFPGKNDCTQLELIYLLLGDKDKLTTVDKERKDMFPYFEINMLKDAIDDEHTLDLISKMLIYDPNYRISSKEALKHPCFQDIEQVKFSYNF
Protein kinase 7 (PK7), Plasmodium falciparum 3D7 (PF3D7_0213400), sequence (Q7YTF7 1-343): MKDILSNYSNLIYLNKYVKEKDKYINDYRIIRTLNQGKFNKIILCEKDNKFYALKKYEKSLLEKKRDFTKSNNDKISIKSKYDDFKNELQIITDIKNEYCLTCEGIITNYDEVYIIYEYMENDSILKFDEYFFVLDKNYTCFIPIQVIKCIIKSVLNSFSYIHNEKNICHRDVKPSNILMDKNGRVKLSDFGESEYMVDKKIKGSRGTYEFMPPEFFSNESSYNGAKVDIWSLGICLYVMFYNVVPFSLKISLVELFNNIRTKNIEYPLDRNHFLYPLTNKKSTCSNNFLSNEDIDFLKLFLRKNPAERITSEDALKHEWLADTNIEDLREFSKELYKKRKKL

On to `COc1ccc(C(=O)N2CCC(CN3CCOC(c4ccccc4)(c4ccccc4)C3)CC2)cc1`, for which the growth inhibition in test [1] was 96% (active); in test [4] it was 95% (active). Further, the inhibition in test [2] is 19%; in test [3], 5%. Besides, the outcome in test [5], in test [6], in test [7] and in test [8] was inactive.
Turning to `O=C(CCc1cnc[nH]1)Nc1cccc(-c2ccc(-c3nc4ccccc4[nH]3)s2)c1`, the growth inhibition was 37% in test [1] and 92% (active) in test [4]. Moreover, the inhibition is 11% in test [2] and 0% in test [3]. The result in test [5], in test [6], in test [7] and in test [8] was inactive.
Consider `O=C(N[C@@H](Cc1ccccc1)C(=O)NC1CCCCCC1)c1ccc(O)c(-c2cccc(C(F)(F)F)c2)c1`, for which the growth inhibition in test [1] is 70% (active); in test [4], 98% (active). Also, the values for the inhibition in test [2] and in test [3] were -10% and -1%, respectively. Further, the outcome in test [5], in test [6], in test [7] and in test [8] was inactive.
As to `COc1ccc2ncc(F)c(CCN3C[C@H](CNCc4ccccc4)[C@H](O)C3)c2n1`, the growth inhibition in test [1] was 22%; in test [4], 89% (active). Further, the inhibition in test [2] is 19%; in test [3], 8%. The outcome in test [5], in test [6], in test [7] and in test [8] was inactive.
Consider `O=C(Nc1ccccc1)N(Cc1cccc(-c2ccc(CNCCc3ccccc3)cc2)c1)C1CCN(Cc2ccccc2)CC1`, for which the growth inhibition in test [1] is 95% (active); in test [4], 101% (active). In addition, the inhibition in test [2] is 100% (active); in test [3], 3%. Also, the outcome in test [5], in test [6], in test [7] and in test [8] was inactive.
With `CCn1c(-c2nonc2N)nc2cnc(Oc3cccc(NC(=O)c4ccc(OCCN5CCCC5)cc4)c3)cc21`, the growth inhibition in test [1] is 1%; in test [4] it was 92% (active). For the same molecule, the inhibition in test [2] was 25%; in test [3], 2%. The result in test [5], in test [6], in test [7] and in test [8] was inactive.
For the molecule `CC(C)(C)c1ccc(NC(=O)c2ccc(CN3CCCN(Cc4ccc(F)cc4)CC3)cc2)cc1`, the growth inhibition was 7% in test [1] and 87% (active) in test [4]. Besides, the inhibition in test [2] was 55% (active); in test [3], -1%. Moreover, the result in test [5], in test [6], in test [7] and in test [8] was inactive.
Consider `CN1CCCc2cc(NC(=O)C=Cc3ccc(-c4ccc(F)cc4F)o3)ccc2C1`, for which the growth inhibition is 27% in test [1] and 90% (active) in test [4]. The inhibition is 5% in test [2] and 4% in test [3]. For the same molecule, the result in test [5], in test [6], in test [7] and in test [8] was inactive.
Regarding `Cc1cccc2[nH]c(-c3ccc(-c4cccc(CNCCN(C)C)c4)cc3)nc12`, the growth inhibition in test [1] was 98% (active); in test [4] it was 102% (active). For the same molecule, the inhibition in test [2] is 6%; in test [3], 0%. Moreover, the result in test [5], in test [6], in test [7] and in test [8] was inactive.
With `NC(=O)c1cccc(C(=O)Nc2cccc(-c3ccc(-c4nc5ccccc5[nH]4)s3)c2)c1`, the growth inhibition in test [1] was 69% (active); in test [4] it was 95% (active). Moreover, the inhibition in test [2] is 37%; in test [3] it was 1%. Moreover, the outcome in test [5], in test [6], in test [7] and in test [8] was inactive.
For `O=C(Nc1cccc(-c2ccc(-c3nc4ccc(F)cc4[nH]3)cc2)c1)c1csnn1`, the growth inhibition in test [1] is 31%; in test [4], 94% (active). Also, the inhibition in test [2] was 22%; in test [3], 0%. Moreover, the result in test [5], in test [6], in test [7] and in test [8] was inactive.
As for `CCN(CCCN1CCCCC1)c1cc(C)nc(Nc2ccc(C)cc2C(F)(F)F)n1`, the figures for the growth inhibition in test [1] and in test [4] were 35% and 101% (active), respectively. The inhibition was 23% in test [2] and -2% in test [3]. Also, the outcome in test [5], in test [6], in test [7] and in test [8] was inactive.
For `CCOC(=O)NC1=NC(C)(C)N(OCc2ccc(Cl)c(Cl)c2)C(NC(=O)OCC)=N1`, the growth inhibition in test [1] is 4%; in test [4] it was 98% (active). For the same molecule, the inhibition in test [2] is 65% (active); in test [3], 2%. Besides, the result in test [5], in test [6], in test [7] and in test [8] was inactive.
With `O=C(NCC(NCCCNc1cc(=O)c2ccccc2[nH]1)c1cc(Br)cc(Br)c1)C1=CCCC1` (stereo not given), the growth inhibition in test [1] is 48%; in test [4] it was 96% (active). For the same molecule, the figures for the inhibition in test [2] and in test [3] were -4% and 7%, respectively. The result in test [5], in test [6], in test [7] and in test [8] was inactive.
As to `OC(CNc1ccnc(Nc2ccccc2)n1)c1cccc(C(F)(F)F)c1` (stereo not given), the growth inhibition in test [1] is 61% (active); in test [4], 100% (active). Moreover, the inhibition in test [2] is 16%; in test [3], -2%. For the same molecule, the outcome in test [5], in test [6], in test [7] and in test [8] was inactive.
Regarding `CC1(C)N=C(N)NC(Nc2ccc(F)c(F)c2)=N1`, the results for the growth inhibition in test [1] and in test [4] were 1% and 91% (active), respectively. Besides, the inhibition in test [2] is 59% (active); in test [3], -10%. Moreover, the result in test [5], in test [6], in test [7] and in test [8] was inactive.
In the case of `CCn1c(C(C)C)cc2c3c(N)nc(N)nc3ccc21`, the growth inhibition in test [1] was -2%; in test [4], 92% (active). Moreover, the figures for the inhibition in test [2] and in test [3] were 67% (active) and 2%, respectively. Besides, the result in test [5], in test [6], in test [7] and in test [8] was inactive.
With `CN(C)CCN(C)Cc1cccc(-c2ccc3c(Nc4cc(O)c(Cl)cc4F)ccnc3c2)c1`, the growth inhibition was 70% (active) in test [1] and 101% (active) in test [4]. The inhibition in test [2] is 14%; in test [3], -5%. The result in test [5], in test [6], in test [7] and in test [8] was inactive.
Take `Fc1cccc(COc2ccc(Nc3ncnc4ccc(C#C[C@H]5CCCN5)cc34)cc2Cl)c1`: the results for the growth inhibition in test [1] and in test [4] were 26% and 91% (active), respectively. Moreover, the results for the inhibition in test [2] and in test [3] were 7% and -2%, respectively. Moreover, the result in test [5], in test [6], in test [7] and in test [8] was inactive.
On to `CNCCNCc1cccc(-c2ccc(-c3nc4ccc(C(F)(F)F)cc4[nH]3)s2)c1`, for which the growth inhibition in test [1] was 85% (active); in test [4], 98% (active). Moreover, the inhibition is 31% in test [2] and 4% in test [3]. Moreover, the result in test [5], in test [6], in test [7] and in test [8] was inactive.
